Holding throughout (test): DAPPL (digital affinity profiling via proximity ligation, sequencing); 10 mM Tris-HCl pH 7.5, 50 mM NaCl, 1 mM DTT, 4% glycerol, room temperature, 30 min; GST-TFs on glutathione beads, 16-mer random dsDNA library, 0.1% formaldehyde crosslink after washing; high values mean tight binding
For one assay, the target named is T1, FEV (Homo sapiens, UniProt Q99581 1-238).
T1 sequence: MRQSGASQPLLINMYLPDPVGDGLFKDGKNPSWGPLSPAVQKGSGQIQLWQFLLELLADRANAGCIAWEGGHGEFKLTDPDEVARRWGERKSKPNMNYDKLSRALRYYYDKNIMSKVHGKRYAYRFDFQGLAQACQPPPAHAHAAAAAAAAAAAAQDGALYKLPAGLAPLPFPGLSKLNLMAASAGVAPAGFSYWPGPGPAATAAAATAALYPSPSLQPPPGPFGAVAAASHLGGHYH
Particulars: protein: recombinant; tags: N-terminal GST; dsDNA, one strand shown. The method, boiled down:
(§1)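 Yeast served to express human transcription factors as GST fusions, which were then captured on glutathione beads and labelled with DNA barcodes. Pooled with a tag-only sample, they were incubated with 200 nmole of a 16-mer random double-stranded DNA library for 30 min at room temperature in Tris/NaCl/DTT/glycerol buffer, washed, crosslinked with 0.1% formaldehyde, ligated by proximity, amplified by PCR and sequenced. Dividing each hexamer's read frequency for a factor by its frequency for the tag-only sample gives the binding signal.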

A further assay deals with ETV5 (Homo sapiens, UniProt P41161 1-510). As to conditions: protein: recombinant; tags: N-terminal GST; dsDNA, one strand shown. The method, boiled down: as §1
In a further assay the target is HSF1 (Homo sapiens, UniProt Q00613 1-529). As to conditions: protein: recombinant; tags: N-terminal GST; chain copies: 3; dsDNA, one strand shown. The method, boiled down: as §1
The next assay has as its target T2, SPIC (Homo sapiens, UniProt Q8N5J4 1-248).
T2 sequence: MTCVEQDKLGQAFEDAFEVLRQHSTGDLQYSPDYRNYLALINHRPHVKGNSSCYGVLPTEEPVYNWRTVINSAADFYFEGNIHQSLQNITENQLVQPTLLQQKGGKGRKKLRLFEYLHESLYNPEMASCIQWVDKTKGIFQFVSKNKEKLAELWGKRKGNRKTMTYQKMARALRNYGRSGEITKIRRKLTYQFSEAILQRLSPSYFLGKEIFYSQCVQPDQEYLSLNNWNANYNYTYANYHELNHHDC
Particulars: protein: recombinant; tags: N-terminal GST; dsDNA, one strand shown. The method, boiled down: as §1

The next assay has as its target ELF4 (Homo sapiens, UniProt Q99607 1-663). As to conditions: protein: recombinant; tags: N-terminal GST; dsDNA, one strand shown. A digest of the protocol: as §1
The target in another assay is T3, ELK4 (Homo sapiens, UniProt P28324-2 1-405).
T3 sequence: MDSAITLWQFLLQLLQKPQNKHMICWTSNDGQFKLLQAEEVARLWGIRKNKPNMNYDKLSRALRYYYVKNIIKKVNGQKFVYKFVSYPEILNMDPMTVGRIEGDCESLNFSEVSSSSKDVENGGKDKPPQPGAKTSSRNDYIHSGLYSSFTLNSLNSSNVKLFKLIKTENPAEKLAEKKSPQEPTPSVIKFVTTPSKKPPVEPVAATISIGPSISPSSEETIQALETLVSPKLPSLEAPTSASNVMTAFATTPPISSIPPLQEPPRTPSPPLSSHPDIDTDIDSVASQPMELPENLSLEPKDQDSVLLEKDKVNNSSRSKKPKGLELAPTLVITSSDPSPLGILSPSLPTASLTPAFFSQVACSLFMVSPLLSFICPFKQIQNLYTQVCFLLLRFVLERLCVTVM
As to conditions: protein: recombinant; tags: N-terminal GST; dsDNA, one strand shown. A digest of the protocol: as §1

Another assay deals with T4, ETV2 (Homo sapiens, UniProt O00321 1-342).
T4 sequence: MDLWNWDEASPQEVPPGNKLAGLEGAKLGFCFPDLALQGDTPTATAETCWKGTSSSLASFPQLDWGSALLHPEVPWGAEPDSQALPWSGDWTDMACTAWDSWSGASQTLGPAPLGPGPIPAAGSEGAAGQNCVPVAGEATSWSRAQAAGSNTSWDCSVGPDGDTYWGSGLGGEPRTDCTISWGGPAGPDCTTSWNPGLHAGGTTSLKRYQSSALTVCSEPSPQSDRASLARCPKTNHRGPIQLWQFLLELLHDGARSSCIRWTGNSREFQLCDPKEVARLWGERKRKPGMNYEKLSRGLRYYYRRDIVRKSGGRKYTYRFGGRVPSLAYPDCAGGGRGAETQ
As to conditions: protein: recombinant; tags: N-terminal GST; dsDNA, one strand shown. A digest of the protocol: as §1

Another assay has as its target T5, ELF3 (Homo sapiens, UniProt P78545 1-371).
T5 sequence: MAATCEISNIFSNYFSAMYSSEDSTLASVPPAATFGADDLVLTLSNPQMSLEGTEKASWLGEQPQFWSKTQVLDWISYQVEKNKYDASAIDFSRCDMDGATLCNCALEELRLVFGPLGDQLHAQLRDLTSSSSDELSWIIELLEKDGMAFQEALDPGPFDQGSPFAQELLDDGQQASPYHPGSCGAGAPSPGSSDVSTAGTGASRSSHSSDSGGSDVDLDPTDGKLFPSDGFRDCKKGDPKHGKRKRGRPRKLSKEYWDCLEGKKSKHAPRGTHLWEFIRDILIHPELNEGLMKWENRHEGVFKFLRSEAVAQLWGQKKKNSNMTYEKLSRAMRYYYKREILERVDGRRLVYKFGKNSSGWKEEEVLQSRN
Particulars: protein: recombinant; tags: N-terminal GST; dsDNA, one strand shown. The method, boiled down:
as §1

Another assay addresses CRX (Homo sapiens, UniProt O43186 1-299). As to conditions: protein: recombinant; tags: N-terminal GST; dsDNA, one strand shown. A digest of the protocol:
as §1

Another assay concerns the target ETV1 (Homo sapiens, UniProt P50549 1-477). Particulars: protein: recombinant; tags: N-terminal GST; dsDNA, one strand shown. The method, boiled down:
as §1

Another assay concerns the target T6, ERF (Homo sapiens, UniProt P50548 1-548).
T6 sequence: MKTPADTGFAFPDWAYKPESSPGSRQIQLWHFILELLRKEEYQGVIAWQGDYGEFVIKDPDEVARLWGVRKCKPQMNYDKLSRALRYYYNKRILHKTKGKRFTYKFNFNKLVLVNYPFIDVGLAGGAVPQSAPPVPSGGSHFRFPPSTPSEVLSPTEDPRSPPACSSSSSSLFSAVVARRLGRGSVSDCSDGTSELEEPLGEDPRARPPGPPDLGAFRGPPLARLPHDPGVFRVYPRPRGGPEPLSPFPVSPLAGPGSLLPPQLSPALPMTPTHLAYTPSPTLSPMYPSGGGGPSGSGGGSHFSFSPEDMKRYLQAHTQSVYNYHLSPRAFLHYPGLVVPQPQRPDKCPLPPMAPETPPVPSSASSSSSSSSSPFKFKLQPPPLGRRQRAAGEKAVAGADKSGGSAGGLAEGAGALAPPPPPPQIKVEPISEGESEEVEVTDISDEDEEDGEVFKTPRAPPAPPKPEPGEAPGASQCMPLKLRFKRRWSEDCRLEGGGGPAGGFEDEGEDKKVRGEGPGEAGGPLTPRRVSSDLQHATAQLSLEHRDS
As to conditions: protein: recombinant; tags: N-terminal GST; dsDNA, one strand shown. A digest of the protocol: as §1

The target of a further assay is T7, ETV3L (Homo sapiens, UniProt Q6ZN32 1-361).
T7 sequence: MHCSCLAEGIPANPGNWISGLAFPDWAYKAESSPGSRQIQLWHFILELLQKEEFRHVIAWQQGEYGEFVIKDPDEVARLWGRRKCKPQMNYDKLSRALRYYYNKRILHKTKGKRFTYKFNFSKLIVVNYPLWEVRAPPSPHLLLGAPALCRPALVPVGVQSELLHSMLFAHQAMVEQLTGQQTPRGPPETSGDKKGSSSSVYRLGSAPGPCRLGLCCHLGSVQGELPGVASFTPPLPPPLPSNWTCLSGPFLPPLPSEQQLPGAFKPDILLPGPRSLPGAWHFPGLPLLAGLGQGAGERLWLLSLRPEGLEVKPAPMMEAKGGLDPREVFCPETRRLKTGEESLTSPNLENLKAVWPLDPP
Particulars: protein: recombinant; tags: N-terminal GST; dsDNA, one strand shown. A digest of the protocol: as §1

The target of a further assay is T8, ETS2 (Homo sapiens, UniProt P15036 1-469).
T8 sequence: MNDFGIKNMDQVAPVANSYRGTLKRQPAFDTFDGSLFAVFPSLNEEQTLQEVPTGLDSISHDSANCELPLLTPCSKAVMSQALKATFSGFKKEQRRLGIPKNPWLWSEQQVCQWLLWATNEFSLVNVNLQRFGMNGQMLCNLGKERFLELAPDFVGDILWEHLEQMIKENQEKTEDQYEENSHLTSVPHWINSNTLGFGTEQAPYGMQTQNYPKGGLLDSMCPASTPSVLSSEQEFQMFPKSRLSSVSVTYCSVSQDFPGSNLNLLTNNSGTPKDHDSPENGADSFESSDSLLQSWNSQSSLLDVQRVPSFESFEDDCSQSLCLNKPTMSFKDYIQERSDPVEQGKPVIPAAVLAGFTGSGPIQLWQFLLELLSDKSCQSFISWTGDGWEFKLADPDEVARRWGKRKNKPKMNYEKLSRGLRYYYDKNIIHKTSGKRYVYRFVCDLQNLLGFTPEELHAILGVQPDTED
As to conditions: protein: recombinant; tags: N-terminal GST; dsDNA, one strand shown. A digest of the protocol: as §1

A further assay concerns the target T9, SPDEF (Homo sapiens, UniProt O95238 1-335).
T9 sequence: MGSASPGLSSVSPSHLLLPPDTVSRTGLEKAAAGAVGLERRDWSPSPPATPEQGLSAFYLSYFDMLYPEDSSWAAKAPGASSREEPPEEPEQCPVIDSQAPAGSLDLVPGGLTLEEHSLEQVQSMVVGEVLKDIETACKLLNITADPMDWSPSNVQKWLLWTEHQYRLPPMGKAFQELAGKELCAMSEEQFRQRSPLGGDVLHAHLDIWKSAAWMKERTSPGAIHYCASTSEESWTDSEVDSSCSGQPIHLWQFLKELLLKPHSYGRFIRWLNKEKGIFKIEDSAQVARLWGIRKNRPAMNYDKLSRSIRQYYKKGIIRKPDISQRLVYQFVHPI
Particulars: protein: recombinant; tags: N-terminal GST; dsDNA, one strand shown. A digest of the protocol:
as §1

The target of a further assay is T10, ETV7 (Homo sapiens, UniProt Q9Y603 1-341).
T10 sequence: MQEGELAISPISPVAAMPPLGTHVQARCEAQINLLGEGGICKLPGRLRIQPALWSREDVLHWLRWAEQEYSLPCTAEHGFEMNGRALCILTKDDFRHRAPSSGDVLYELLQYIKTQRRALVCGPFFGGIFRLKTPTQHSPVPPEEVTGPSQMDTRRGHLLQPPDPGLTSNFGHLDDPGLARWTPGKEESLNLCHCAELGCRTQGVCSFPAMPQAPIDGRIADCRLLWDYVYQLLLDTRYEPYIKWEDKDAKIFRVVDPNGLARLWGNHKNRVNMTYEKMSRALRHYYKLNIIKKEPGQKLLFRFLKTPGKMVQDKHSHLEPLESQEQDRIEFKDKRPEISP
Particulars: protein: recombinant; tags: N-terminal GST; dsDNA, one strand shown. The method, boiled down:
as §1

The next assay addresses T11, ELF5 (Homo sapiens, UniProt Q9UKW6-2 1-255).
T11 sequence: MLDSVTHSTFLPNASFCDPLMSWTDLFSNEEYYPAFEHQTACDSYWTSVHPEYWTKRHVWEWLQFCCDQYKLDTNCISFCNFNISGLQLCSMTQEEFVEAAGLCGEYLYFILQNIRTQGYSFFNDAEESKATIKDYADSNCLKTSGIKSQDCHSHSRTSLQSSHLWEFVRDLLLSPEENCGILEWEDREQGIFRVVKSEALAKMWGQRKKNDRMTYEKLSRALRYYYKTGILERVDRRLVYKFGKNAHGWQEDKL
As to conditions: protein: recombinant; tags: N-terminal GST; dsDNA, one strand shown. A digest of the protocol: as §1

The next assay deals with T12, ETV3 (Homo sapiens, UniProt P41162-2 1-143).
T12 sequence: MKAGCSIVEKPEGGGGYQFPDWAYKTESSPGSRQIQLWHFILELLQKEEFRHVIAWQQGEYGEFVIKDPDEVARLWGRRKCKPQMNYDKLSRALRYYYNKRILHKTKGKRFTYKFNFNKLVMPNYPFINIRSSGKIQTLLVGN
Particulars: protein: recombinant; tags: N-terminal GST; dsDNA, one strand shown. The method, boiled down:
as §1

The next assay has as its target ETV6 (Homo sapiens, UniProt P41212 1-452). As to conditions: protein: recombinant; tags: N-terminal GST; dsDNA, one strand shown. A digest of the protocol: as §1

Experimental findings from publication PMC7862700, “An all-to-all approach to the identification of sequence-specific readers for epigenetic DNA modifications on cytosine” are described below.

CRX, sequence (O43186 whole entry): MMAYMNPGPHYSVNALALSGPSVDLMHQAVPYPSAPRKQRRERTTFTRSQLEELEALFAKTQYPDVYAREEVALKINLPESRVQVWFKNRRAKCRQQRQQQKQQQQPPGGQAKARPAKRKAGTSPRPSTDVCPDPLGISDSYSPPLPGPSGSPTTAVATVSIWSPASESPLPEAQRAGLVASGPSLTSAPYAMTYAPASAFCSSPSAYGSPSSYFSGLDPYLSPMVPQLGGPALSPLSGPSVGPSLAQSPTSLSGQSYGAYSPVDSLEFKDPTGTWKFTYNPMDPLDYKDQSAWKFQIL
ETV6, sequence (P41212 whole entry): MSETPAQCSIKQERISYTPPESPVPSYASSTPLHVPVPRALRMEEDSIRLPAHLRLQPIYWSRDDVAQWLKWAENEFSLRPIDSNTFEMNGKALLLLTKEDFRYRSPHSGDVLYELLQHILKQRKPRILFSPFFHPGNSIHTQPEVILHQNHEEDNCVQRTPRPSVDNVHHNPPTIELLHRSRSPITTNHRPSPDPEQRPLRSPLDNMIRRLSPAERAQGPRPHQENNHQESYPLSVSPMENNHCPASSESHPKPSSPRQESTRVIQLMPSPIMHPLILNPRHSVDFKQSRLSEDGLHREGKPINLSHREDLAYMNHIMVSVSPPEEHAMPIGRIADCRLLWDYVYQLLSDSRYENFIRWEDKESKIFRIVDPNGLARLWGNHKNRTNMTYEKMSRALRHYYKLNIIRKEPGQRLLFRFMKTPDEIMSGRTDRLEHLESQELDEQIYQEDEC
ETV5, sequence (P41161 whole entry): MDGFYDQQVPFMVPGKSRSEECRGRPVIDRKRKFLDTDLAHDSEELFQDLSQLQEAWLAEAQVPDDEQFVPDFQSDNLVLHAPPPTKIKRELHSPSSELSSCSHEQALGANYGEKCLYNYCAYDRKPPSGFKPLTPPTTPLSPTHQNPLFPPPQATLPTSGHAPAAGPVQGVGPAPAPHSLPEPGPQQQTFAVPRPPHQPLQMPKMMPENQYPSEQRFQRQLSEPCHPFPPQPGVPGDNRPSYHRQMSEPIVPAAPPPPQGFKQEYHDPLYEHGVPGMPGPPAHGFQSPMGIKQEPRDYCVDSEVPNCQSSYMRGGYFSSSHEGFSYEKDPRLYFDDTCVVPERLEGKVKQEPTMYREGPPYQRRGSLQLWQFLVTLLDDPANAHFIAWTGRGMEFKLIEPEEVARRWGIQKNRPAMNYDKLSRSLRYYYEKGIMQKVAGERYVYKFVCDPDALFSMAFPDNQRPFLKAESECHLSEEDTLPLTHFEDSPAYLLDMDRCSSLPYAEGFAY
ELF4, sequence (Q99607 whole entry): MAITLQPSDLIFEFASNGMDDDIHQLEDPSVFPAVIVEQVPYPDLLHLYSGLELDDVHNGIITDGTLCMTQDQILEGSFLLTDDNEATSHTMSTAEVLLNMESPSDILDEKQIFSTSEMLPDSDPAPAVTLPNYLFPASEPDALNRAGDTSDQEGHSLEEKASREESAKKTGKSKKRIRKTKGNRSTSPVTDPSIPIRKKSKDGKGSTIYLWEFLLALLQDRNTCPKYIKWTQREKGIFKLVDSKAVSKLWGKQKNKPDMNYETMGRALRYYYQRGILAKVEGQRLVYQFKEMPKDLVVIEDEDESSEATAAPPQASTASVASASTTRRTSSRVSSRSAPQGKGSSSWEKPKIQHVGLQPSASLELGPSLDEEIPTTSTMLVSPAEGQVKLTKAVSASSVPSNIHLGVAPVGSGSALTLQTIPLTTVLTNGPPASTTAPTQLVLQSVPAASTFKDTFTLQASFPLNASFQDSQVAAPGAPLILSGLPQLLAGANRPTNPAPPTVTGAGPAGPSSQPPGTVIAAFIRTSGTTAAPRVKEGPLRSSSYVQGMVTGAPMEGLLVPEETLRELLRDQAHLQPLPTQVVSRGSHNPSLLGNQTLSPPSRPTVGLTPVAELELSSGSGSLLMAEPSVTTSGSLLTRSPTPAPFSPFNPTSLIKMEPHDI
ETV1, sequence (P50549 whole entry): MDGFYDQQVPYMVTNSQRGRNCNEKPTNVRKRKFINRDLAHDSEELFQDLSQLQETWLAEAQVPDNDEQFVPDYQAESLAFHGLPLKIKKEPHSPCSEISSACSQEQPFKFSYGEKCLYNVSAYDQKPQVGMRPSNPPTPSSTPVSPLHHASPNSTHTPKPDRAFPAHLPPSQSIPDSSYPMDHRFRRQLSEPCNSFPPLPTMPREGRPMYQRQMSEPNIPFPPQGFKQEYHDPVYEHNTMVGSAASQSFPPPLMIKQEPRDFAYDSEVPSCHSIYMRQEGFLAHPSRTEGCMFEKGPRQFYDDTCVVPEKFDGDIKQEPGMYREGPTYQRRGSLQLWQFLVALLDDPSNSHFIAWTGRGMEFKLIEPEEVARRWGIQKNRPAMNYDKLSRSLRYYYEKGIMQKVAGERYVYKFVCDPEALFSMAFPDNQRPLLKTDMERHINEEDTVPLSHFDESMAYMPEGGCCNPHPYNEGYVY
HSF1, sequence (Q00613 whole entry): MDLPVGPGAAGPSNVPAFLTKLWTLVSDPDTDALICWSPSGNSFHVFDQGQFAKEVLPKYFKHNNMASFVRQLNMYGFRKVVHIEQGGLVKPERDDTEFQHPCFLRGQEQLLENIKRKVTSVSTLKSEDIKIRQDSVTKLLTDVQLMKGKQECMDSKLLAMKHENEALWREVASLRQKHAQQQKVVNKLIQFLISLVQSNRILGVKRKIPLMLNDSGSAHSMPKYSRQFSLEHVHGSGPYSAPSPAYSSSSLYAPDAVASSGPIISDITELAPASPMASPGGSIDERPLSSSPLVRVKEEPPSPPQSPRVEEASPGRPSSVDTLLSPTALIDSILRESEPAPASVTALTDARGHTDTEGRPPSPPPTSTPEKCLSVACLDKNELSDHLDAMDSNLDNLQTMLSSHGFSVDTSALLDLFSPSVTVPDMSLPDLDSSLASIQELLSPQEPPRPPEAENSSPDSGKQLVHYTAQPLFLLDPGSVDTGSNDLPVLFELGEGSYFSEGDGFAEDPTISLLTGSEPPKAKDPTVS

Consider CCTCGA, for which the binding signal is 1.21 fold enrichment (6-mer frequency, TF over GST control) in the assay with FEV; 1.27 fold enrichment (6-mer frequency, TF over GST control) in the assay with ETV5; 1.75 fold enrichment (6-mer frequency, TF over GST control) in the assay with HSF1; 1.29 fold enrichment (6-mer frequency, TF over GST control) in the assay with SPIC; 1.35 fold enrichment (6-mer frequency, TF over GST control) in the assay with ELF4; 1.38 fold enrichment (6-mer frequency, TF over GST control) with ELK4. In addition, the binding signal with ETV2 is 1.55 fold enrichment (6-mer frequency, TF over GST control); with ELF3 it was 1.25 fold enrichment (6-mer frequency, TF over GST control); in the assay with CRX, 1.26 fold enrichment (6-mer frequency, TF over GST control); with ETV1, 1.15 fold enrichment (6-mer frequency, TF over GST control); with ERF it was 1.28 fold enrichment (6-mer frequency, TF over GST control); in the assay with ETV3L, 1.35 fold enrichment (6-mer frequency, TF over GST control). For the same sequence, the binding signal was 1.21 fold enrichment (6-mer frequency, TF over GST control) with ETS2; 1.23 fold enrichment (6-mer frequency, TF over GST control) in the assay with SPDEF; 1.42 fold enrichment (6-mer frequency, TF over GST control) with ETV7; 1.34 fold enrichment (6-mer frequency, TF over GST control) with ELF5; 1.26 fold enrichment (6-mer frequency, TF over GST control) in the assay with ETV3; 1.29 fold enrichment (6-mer frequency, TF over GST control) with ETV6.
